Screens from PubChem.
Vaccinia Venus – qHTS for Stage-Specific Inhibitors of Vaccinia Orthopoxvirus: Venus Reporter Primary qHTS. Vaccinia virus Venus reporter expression, fluorescence. Potency, µM (series often up to 36.5 µM), for inactives: top-dose activity change, negative = inhibition, usual class: inhibitors. hit rate 0.46% among 330,000. AID 720580, 2013; calls by dose curve; tested in A549 cells; note: potency is the fitted concentration of half-maximal effect; nearly all actives have a fitted effect of over 30% in size
HCV inh – qHTS Assay for Inhibitors of Hepatitis C Virus (HCV). Huh7.5.1 HCVcc-Cre infection, luciferase reporter, 44 h. Potency, µM (series often up to 41.8 µM), without a hit: at the highest dose activity change, negative = inhibition, actives largely listed as inhibitors. hit rate 3.4% among 340,000. AID 651820, 2012; note: potency is the fitted concentration of half-maximal effect
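After 44 h co-culture of compound, cells and HCVcc-Cre (~0.5 moi), substrate is added for 15 min at room temperature and luciferase measured over 15 sec. Cells were seeded at 1,000/well and pre-cultured 4 h.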
Vaccinia mCherry – qHTS for Stage-Specific Inhibitors of Vaccinia Orthopoxvirus: mCherry Reporter Primary qHTS. Vaccinia virus mCherry reporter infection, fluorescence. Potency, µM (series often up to 36.5 µM), for the others: at the top dose activity change, negative = inhibition, usual class: inhibitors. hit rate 0.63% among 310,000. AID 720579, 2013; calls by dose curve; tested in A549 cells; note: potency is the fitted concentration of half-maximal effect; nearly all actives have a fitted effect of over 35% in size
HCMV inh – qHTS Assay for inhibitors of the human cytomegalovirus (HCMV); HFF cells, HCMV-luciferase reporter, 72 h; stronger effect = lower value; activity change, negative = inhibition, % at 57.5 µM; hit rate 4.5% among 410,000; AID 1259415, 2018; in the data active = activity change below about -60%; inconclusive = no clear call, values can overlap the other calls; inactive = above about -39%
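HFF cells seeded 16 h at 37C, treated with compounds, infected with luciferase-reporter HCMV at MOI 1 PFU/cell; luciferase read at 72 h post infection, normalized to buffer-only and Salinomycin controls.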
Sm TGR inh – qHTS Assay for the Inhibitors of Schistosoma Mansoni Peroxiredoxins. Schistosoma mansoni thioredoxin glutathione reductase (TGR), Q962Y6. purified TGR, DTNB reduction, TNB absorbance 405 nm. Potency, µM (doses to about 114 µM), without a hit: top-dose activity change, negative = inhibition, usual class: inhibitors. hit rate 3% among 360,000. AID 485364, 2010; note: potency is the fitted concentration of half-maximal effect; nearly all actives have a fitted effect of over 60% in size
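First, TGR (20 nM dispensed) and NADPH were mixed with compound. Second, a 15 min room-temperature incubation followed. Third, further NADPH and then DTNB were added to start the reaction. Finally, TNB absorbance was monitored kinetically.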
FMDV inh – High Throughput Screening for Foot and Mouth Disease Virus Antivirals; FMDV antiviral cell-based qHTS; Potency, µM (series often up to 57.9 µM), for the others: top-dose activity change, negative = inhibition, most hits filed as inhibitors; hit rate 1.2% among 410,000; AID 1159524, 2015; calls by dose curve; tested in HEK293T cells; note: read-out not given here; potency is the fitted concentration of half-maximal effect; nearly all actives have a fitted effect of over 45% in size
* hit, by the source's call; i = inactive; ? = inconclusive; nt = no result shown; ! = repeats disagree; [ ] = dose if it differs, or a comment. Rows were chosen to be rich in hits. Some 9.3% of all compounds tested hit in one or more screens of this group. Unless noted, calls come from the whole dose curve; as a rule, active = well fitted curve in the direction sought with a large enough effect; inconclusive = small, poorly fitted or top-dose-only effect, or another doubt; inactive = no such curve, though single readings can be large; an effect the other way counts as inactive or inconclusive. % is set by controls: 0 for no effect and ±100 for the full control effect.

SMILES	Vaccinia Venus	HCV inh	Vaccinia mCherry	HCMV inh	Sm TGR inh	FMDV inh
C=C(C)CN1CCN(S(=O)(=O)c2ccc(C)c(N(C)S(=O)(=O)c3ccc(C)cc3)c2C)CC1	-19.4%	?	-23.2%	-72.5*	-5.0%	-25.7%
O=c1[nH]c(CN2CCN(c3ccccc3O)CC2)nc2scc(-c3ccccc3Cl)c12	0.5%[7.34 µM]	12.6µM*	?	0.0	-2.4%	?
COc1ccc2[nH]cc(CCNc3cc(-c4cccc(C#N)c4)ncn3)c2c1	nt	nt	nt	nt	nt	-24.5%
CCC(C)c1ccc(C(C)NC(=S)NC2CCCCC2)cc1 (stereo not drawn)	?	?	-19.0%	-73.1*	16.4%	?
C#CCOCCOCCOCCNc1nc(N2CCN(C(=O)CCCCCCCCCCNC(=O)[C@@H](CCSC)n3cc(CCO)nn3)CC2)nc(N2CCN(C(=O)CCCCCCCCCCNC(=O)[C@H]([C@@H](C)CC)n3cc(CCCCN=C(N)N)nn3)CC2)n1	8.91µM*	?	?	nt	?	?
Cc1cccc(NC(=O)C2CCN(C(=O)NCc3ccccc3)CC2)c1C	0.0%	4.3%	-14.9%	48.3	3.5%	27.0%
COc1ccccc1N1CCN(/N=C\c2ccc(C)o2)CC1	-1.7%	5.7%	-21.7%	39.7	-31.1%	41.4%
CC(=O)NC(c1ccco1)c1cc(F)c2cccnc2c1O (stereo not drawn)	nt	nt	nt	-66.9*	?	-23.3%
CN(C)CCNC(=O)/C(=C/c1ccc(-c2ccc(Cl)cc2)o1)NC(=O)c1ccccc1	?	10µM*	-4.3%	-35.9	2.6%	?
CCN(CC)c1ccc(C(NC(=O)C(C)C)c2ccc3cccnc3c2O)cc1 (stereo not drawn)	?	nt	?	-98.7*	nt	-21.6%
O=C(CN1CCOCC1)NCCNS(=O)(=O)c1ccccc1	-9.2%	nt	i	2.0	2.4%	-10.3%
CC(=O)C1=C(O)C(=O)N(CCc2c[nH]c3ccccc23)C1c1ccc(C)cc1 (stereo not drawn)	-2.2%	13.4%	i	?	6.7%	8.6%
CNC(=O)CSc1nnc(-c2ccco2)n1-c1cccc(C)c1	-9.5%	-27.1%	i	42.5	7.0%	-8.5%
Oc1cccc(Nc2nc(-c3ccccc3Cl)nc3ccccc23)c1	-20.2%	-18.5%	10µM*	?	3.0%	?
Oc1c(Br)cc(Br)cc1/C=N/Nc1ccc(Cl)nn1	-7.1%	7.5%	-13.0%	-96.8*	-2.6%	1.3%
COc1ccc([N+](=O)[O-])cc1/C=N/Nc1nc(N2CCCCC2)nc(N2CCCCC2)n1	6.3%	20µM*	5.7%	-37.3	3.6%	?
COc1ccccc1-c1ccc2c(c1)C(C)(Cc1cccc(C#N)c1)C(=O)N2 (stereo not drawn)	-21.6%	nt	4.4%	11.0	nt	?
Cc1ccc2sc(NC(=O)c3ccc4c(c3)OCCO4)nc2c1C	-5.2%[7.34 µM]	nt	2.5%[7.34 µM]	65.9	9.4%	-13.5%
O=C(CN1C(=O)S/C(=C\c2ccccc2F)C1=O)Nc1ccccc1O	nt	?	nt	-12.0	4.4%	-6.0%
COc1ccc(C)cc1N(C)C(=O)c1sc2nc3n(c(=O)c2c1C)CCCCC3	-12.3%	nt	-13.9%	-1.7	22.4µM*	-8.2%
O=C(Cc1ccc(Br)cc1)OCC(=O)c1ccc[nH]1	-14.6%	8.8%	-0.4%	7.2	nt	0.0%
CCn1c(C)cc(/C=C2\NC(=O)N(Cc3ccc(Cl)cc3)C2=O)c1C	nt	12.6µM*	nt	-20.7	-11.2%	-6.1%
Fc1ccccc1/C=N/n1cc(-c2ccccc2)[nH]c1=S	18.5%	-12.3%	-21.4%	27.5	-6.2%	17.2%
O=S(=O)(Nc1cccc2ncccc12)c1cccs1	?	?	12.6µM*	nt	2.9%	20µM*
COc1cc(C(=O)NC2CCN(C)CC2)ccc1Nc1ncc2c(n1)N(CCc1ccccc1)CCC(=O)N2C	?	-48.5%	?	-77.6*	nt	0.0%
SMILES	Vaccinia Venus	HCV inh	Vaccinia mCherry	HCMV inh	Sm TGR inh	FMDV inh
O=C(c1ccc(S(=O)(=O)N2CCOCC2)cc1)N1CCN(c2ccc(F)cc2)CC1	0.7%	6.6%	nt	16.6	0.0%	-19.7%
COc1cccc(CN2CCc3ccc(NC(=O)CCc4ccc(C)cc4)cc3C2)c1O	nt	11.2µM*	nt	-60.6*	-25.3%	?
Cc1ccc(CNC(=O)c2c[nH]n3c(=O)c(Cc4ccc(F)cc4Cl)c(C)nc23)cc1	-4.2%[7.34 µM]	nt	2.1%[7.34 µM]	33.6	-0.2%	-11.7%
CCCN(CCC)C(=O)Cn1c(=O)n(CCCC(=O)NCc2ccco2)c(=O)c2sccc21	1.3%	3.9%	i	0.0	2.2%	-5.8%
CCOc1ccc(N(CC(=O)Nc2ccccc2C(=O)NCc2ccco2)S(C)(=O)=O)cc1	nt	?	nt	-17.0	2.9%	7.7%
c1ccc2nc(-c3cc4ccccc4s3)ccc2c1	-11.7%	nt	36.0%	nt	nt	nt
COc1ccccc1N1CCN(c2ccc([N+](=O)[O-])cn2)CC1	-3.1%	-2.2%	i	18.0	6.1%	-19.3%
CCCCCc1ccc(OCCCC[n+]2ccccc2)c(CCCCC)c1	?	-26.5%	?	nt	2.3%	?
O=C1Nc2cc(C(=O)N3CCC4(CC3)OCCO4)ccc2NC1CSCc1cccc(F)c1 (stereo not drawn)	nt	nt	nt	nt	50.1µM*	nt
COCCN(C(=S)Nc1cc(C)cc(C)c1)C(C)c1cccnc1 (stereo not drawn)	-10.5%	-14.8%	-7.1%	-37.7	0.6%	1.8%
COc1ccc(-c2noc(N3CCC(C(=O)N4CCN(c5cccc(OC)c5)CC4)CC3)n2)cc1	-9.7%[7.34 µM]	nt	-2.5%[7.34 µM]	-83.7*	-1.6%	?
COC(=O)c1ccc(CSc2ccc3nnc(-c4cccc(F)c4)n3n2)o1	-18.0%	1.0%	i	34.4	25.1µM*	?
Cc1cccc(NC(=O)/C(=C\c2ccco2)NC(=O)c2cccs2)c1	nt	1.2%	nt	-10.9	50.1µM*	-15.1%
CC1CCN(CCCNC(=O)c2ccc3c(Cl)c4c(nc3c2)CCCC4)CC1	0.2%	8.91µM*	-16.4%	?	?	-25.8%
Cc1cc(C(=O)CSc2ccc(Cl)cc2)cc(C)c1OC(=S)N(C)C	?	10µM*	nt	-18.4	1.4%	13.9%
COc1cccc(N2CCN(C(=O)c3cccc(-n4c(C)nc5cccnc54)c3)CC2)c1	-20.7%	nt	-23.3%	0.0	1.5%	28.2µM*
Cc1ccc(-n2nc(-c3ccccc3)cc2Nc2ccccc2N)cc1	-13.0%	5.0%	-21.6%	-19.0	5.1%	-10.7%
CCSc1cc(Cl)nc(N)n1	-8.6%	-3.6%	-10.7%	-1.6	-1.2%	-21.0%
